Laboratory results from PubChem BioAssay.
Active and inactive are the calls of the source.

Key:
[1] = tested on: Plasmodium falciparum Sir2 (PF13_0152, Sir2A); test: pfSir2 binders on small-molecule microarrays, primary screen, biochemical, small-molecule microarray, 635 nm fluorescence (AID 1098); settings: small-molecule microarray binding, fluorescence 635 nm; higher = more signal;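 note: score merges spot fluorescence intensity with its signal-to-noise ratio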
[2] = small-molecule microarray binders of probe aDKK1, primary screen, biochemical, biotinylated probe, 635/667 nm fluorescence (AID 1099); settings: higher = more signal;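 note: score merges 667nm spot fluorescence with signal to noise across triplicate slides; reference of the scale not given here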
[3] = small-molecule microarray binders of probe aCHRDL2, primary screen, biochemical, biotinylated probe, 635/667 nm fluorescence (AID 1100); settings: higher = more signal
[4] = splicing luciferase reporter signal modulators, primary screen, spliceosome inhibition project, cell-based, HEK293, splice +/- reporter (AID 1101); settings: luminescence, 24 h, higher = more signal, called active from +8 up or from −8 down;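 note: HEK293 cells carrying a splicing-competent luciferase reporter gene; test concentration not given here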
[5] = target: Fibroblast growth factor 10 (Homo sapiens) (UniProt O15520); test: FGF10 binders on small-molecule microarrays, primary screen, biochemical, small-molecule microarray, 635 nm fluorescence (AID 1102); settings: FGF10 binding, fluorescence 635 nm, higher = more signal
Fibroblast growth factor 10 (Homo sapiens), sequence (O15520 whole entry, looked up): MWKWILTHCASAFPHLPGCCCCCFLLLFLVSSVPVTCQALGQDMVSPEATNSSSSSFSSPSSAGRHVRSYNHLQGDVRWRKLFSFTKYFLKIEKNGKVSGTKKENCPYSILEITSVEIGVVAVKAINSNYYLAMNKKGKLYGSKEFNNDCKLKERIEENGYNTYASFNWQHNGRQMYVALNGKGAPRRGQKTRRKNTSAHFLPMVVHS

[6] = tested on: glycogen synthase kinase-3 (GSK3A per assay name; protocol says GSK3B); test: GSK3 binders on small-molecule microarrays, primary screen, biochemical, small-molecule microarray, 635 nm fluorescence, GSK3A (AID 1103); settings: small-molecule microarray binding, fluorescence 635 nm; higher = more signal; note: the record names both GSK3A and GSK3B
[7] = target: Epidermal growth factor receptor (Homo sapiens) (UniProt P00533); test: EGFR binders on small-molecule microarrays, primary screen, biochemical, small-molecule microarray, 635 nm fluorescence (AID 1104); settings: EGFR binding, higher = more signal;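 note: score merges 667 nm emission intensity with spot signal to noise over triplicate slides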
Epidermal growth factor receptor (Homo sapiens), sequence (P00533 whole entry, looked up): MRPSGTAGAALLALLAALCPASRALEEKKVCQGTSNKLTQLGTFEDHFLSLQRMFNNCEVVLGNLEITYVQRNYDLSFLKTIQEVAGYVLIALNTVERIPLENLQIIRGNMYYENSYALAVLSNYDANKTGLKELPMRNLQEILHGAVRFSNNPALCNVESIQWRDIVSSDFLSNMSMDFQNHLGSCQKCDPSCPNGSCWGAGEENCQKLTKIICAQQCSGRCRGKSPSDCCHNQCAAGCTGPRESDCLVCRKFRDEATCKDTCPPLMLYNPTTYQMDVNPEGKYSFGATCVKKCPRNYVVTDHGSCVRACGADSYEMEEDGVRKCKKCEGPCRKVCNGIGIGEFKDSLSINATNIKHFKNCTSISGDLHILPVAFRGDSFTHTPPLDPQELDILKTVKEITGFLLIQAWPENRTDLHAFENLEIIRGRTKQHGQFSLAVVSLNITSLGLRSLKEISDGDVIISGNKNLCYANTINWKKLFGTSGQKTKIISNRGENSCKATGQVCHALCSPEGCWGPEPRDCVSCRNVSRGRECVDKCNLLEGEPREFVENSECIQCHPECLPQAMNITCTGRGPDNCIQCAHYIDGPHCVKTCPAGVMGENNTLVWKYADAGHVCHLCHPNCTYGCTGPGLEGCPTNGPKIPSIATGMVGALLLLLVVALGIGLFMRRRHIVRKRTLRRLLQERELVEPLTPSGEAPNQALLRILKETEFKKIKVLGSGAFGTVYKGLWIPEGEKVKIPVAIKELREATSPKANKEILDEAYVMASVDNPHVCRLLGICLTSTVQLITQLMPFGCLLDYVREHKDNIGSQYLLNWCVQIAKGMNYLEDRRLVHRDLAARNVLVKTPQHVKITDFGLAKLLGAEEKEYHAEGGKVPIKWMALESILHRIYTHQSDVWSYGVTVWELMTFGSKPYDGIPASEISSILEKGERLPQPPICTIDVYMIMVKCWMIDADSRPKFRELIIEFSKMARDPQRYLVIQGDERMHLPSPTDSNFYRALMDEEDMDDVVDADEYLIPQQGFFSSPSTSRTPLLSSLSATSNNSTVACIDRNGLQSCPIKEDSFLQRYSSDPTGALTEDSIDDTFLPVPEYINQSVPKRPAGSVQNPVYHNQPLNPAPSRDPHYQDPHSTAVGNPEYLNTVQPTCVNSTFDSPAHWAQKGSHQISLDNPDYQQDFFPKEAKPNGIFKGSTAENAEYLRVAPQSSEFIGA

[8] = target: Follistatin-related protein 3 (Homo sapiens) (UniProt O95633); test: FSTL3 binders on small-molecule microarrays, primary screen, biochemical, small-molecule microarray, 635 nm fluorescence (AID 1105); settings: FSTL3 binding, higher = more signal;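 note: score merges emission near 667 nm and signal to noise per printed spot across three slides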
Follistatin-related protein 3 (Homo sapiens), sequence (O95633 whole entry, looked up): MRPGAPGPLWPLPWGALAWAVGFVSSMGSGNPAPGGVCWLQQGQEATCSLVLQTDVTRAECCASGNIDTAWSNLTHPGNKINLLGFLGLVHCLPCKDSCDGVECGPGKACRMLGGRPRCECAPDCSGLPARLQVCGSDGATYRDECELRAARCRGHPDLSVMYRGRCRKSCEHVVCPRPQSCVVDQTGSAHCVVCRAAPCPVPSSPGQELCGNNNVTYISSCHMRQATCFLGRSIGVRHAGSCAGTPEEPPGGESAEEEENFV

[9] = target: Dickkopf-related protein 1 (Homo sapiens) (UniProt O94907); test: DKK1 binders on small-molecule microarrays, primary screen, biochemical, small-molecule microarray, 635 nm fluorescence scan (AID 1106); settings: DKK1 binding, higher = more signal;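 note: score merges emission near 667 nm with signal to noise over three replicate slides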
Dickkopf-related protein 1 (Homo sapiens), sequence (O94907 whole entry, looked up): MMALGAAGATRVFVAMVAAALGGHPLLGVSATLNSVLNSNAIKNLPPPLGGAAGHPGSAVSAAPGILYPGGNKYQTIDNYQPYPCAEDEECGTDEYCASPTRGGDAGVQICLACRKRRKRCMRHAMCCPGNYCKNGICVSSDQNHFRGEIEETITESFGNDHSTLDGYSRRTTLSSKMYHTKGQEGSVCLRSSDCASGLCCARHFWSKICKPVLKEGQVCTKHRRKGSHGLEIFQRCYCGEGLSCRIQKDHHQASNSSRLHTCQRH

[10] = tested on: Inhibin beta A chain (activin A); test: INHBA (activin A) binders on microarrays, primary screen, biochemical, small-molecule microarray, 635 nm fluorescence scan (AID 1107); settings: small-molecule microarray binding, higher = more signal;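 note: mouse activin A protein probed at 4.33 µg/mL on printed slides; score merges bound-protein fluorescence near 667 nm with spot signal-to-noise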

Row | SMILES | composite z-score [1] | composite z-score [2] | composite z-score [3] | z-score [4] | composite z-score [5] | composite z-score [6] | composite z-score [7] | composite z-score [8] | composite z-score [9] | composite z-score [10]
1 | [N-]=[N+]=NCc1ccccc1[C@H]1OC(c2ccc(OCCCO)cc2)=N[C@@]1(CCS(=O)(=O)c1ccccc1)C(=O)NCCN1CCOCC1 | 1.51 | 0.667 | 1.12 | -0.757 (inactive) | 1.38 | 0.844 | 0.135 | 0.698 | 0.0689 | 0.914
2 | O=C1O[C@H](c2ccccc2)[C@H](c2ccccc2)N2[C@H]1[C@@H](C(=O)N1CCN(c3ncccn3)CC1)[C@]1(C(=O)Nc3ccc(C#CC4(O)CCCCCC4)cc31)[C@H]2c1ccc(O)cc1 | 1.54 | 0.111 | -0.156 | -0.262 (inactive) | 0.989 | 1 | 0.241 | 0.764 | 0.185 | 0.0022
3 | Cc1cccc([C@H]2C[C@H]3C(Br)=C[C@@]2(CO)C(=O)[C@]32CO2)c1 | 0.259 | 0.0578 | 0.382 | -0.34 (inactive) | 1.01 | 0.0353 | -0.0766 | 0.159 | -0.166 | 0.55
4 | COCCOC(=O)N1C(=O)[C@@]2(c3cc(C#CC4=CCCCC4)ccc31)[C@H](c1ccc(O)cc1)N1[C@H](c3ccccc3)[C@H](c3ccccc3)OC(=O)[C@H]1[C@@H]2C(=O)N1CCc2cc(OC)c(OC)cc2C1 | 0.835 | 0.15 | 0.338 | 0.864 (inactive) | 0.415 | 0.202 | 0.0275 | 0.227 | 0.0375 | 0.545
5 | C=CCNC(=O)[C@@H]1[C@H]2C(=O)O[C@H](c3ccccc3)[C@H](c3ccccc3)N2[C@H](c2ccc(OCCO)cc2)[C@@]12C(=O)Nc1ccc(C#CCNC(N)=O)cc12 | 1.05 | -0.123 | 0.584 | -0.0958 (inactive) | -0.385 | -0.402 | -1.13 | 0.16 | -0.456 | 1.31
6 | COC(=O)C1=CC(c2ccc(CO)cc2)=CC(C2CC2)N(Cc2cc3c(cc2Br)OCO3)C=C1C(=O)OC (stereo not given) | 1.66 | 0.706 | 0.844 | 1.17 (inactive) | 1.18 | 1.29 | 0.737 | 0.89 | 0.157 | 0.836
7 | CC[C@@H](O[Si](C#C[Si](C(C)C)(C(C)C)C(C)C)(C(C)C)C(C)C)c1cn([C@H](CO)Cc2ccccc2)nn1 | 0.954 | -0.331 | -0.592 | 0.131 (inactive) | 0.675 | 0.566 | 0.236 | 0.675 | 0.39 | -0.092
8 | CC(C)C(=C=CC[C@H](O)c1cccc(OCCO)c1)C[C@H](O)c1ccccn1 | 0.406 | -0.326 | -0.253 | -0.779 (inactive) | 0.722 | 0.476 | -0.387 | 0.339 | -0.15 | 0.409
9 | Cc1ccc(S[C@]2(C(=O)NCC(C)C)CC(=O)N(C(C)C)[C@@H]2c2ccc(CO)cc2I)cc1 | 0.115 | 0.669 | 1.28 | -1.14 (inactive) | -0.679 | -1.03 | -0.941 | -0.573 | -0.7 | 0.256
10 | C=CC[C@]1(C(N)=O)N=C(c2ccc(OCCCO)cc2)O[C@H]1c1ccccc1N=[N+]=[N-] | 1.56 | 1.28 | 1.26 | -0.401 (inactive) | 1.06 | 0.755 | 0.259 | 1.03 | 0.0701 | 1.48
11 | [N-]=[N+]=NCc1ccccc1C[C@@]1(C(=O)NCCN2CCOCC2)N=C(c2ccc(OCCCO)cc2)O[C@@H]1c1ccccc1 | 0.365 | 0.809 | 0.996 | 0.995 (inactive) | 0.486 | -0.0659 | -0.883 | -0.192 | -0.342 | 0.293
12 | CCCCC(=C=CC[C@H](O)c1ccccc1OCCO)CCO | 0.653 | -0.182 | -0.0244 | -0.25 (inactive) | 0.27 | -0.123 | -0.689 | -0.569 | -0.429 | 0.754
13 | COC(=O)[C@@]1(Cc2ccc(F)cc2)[C@@H]2C(=CC(=O)[C@H]2CC(=O)C(=O)N2CCCC2)CN1C(=O)c1ccccc1 | 0.9 | 1.72 | 0.978 | -4.12 (inactive) | 1.48 | 0.573 | 1.36 | 1.39 | 0.467 | 1.19
14 | O=C1C2C=CC(C(O)C(c3ccccc3)c3ccccc3)N(Nc3ccccc3F)C2C(=O)N1c1ccccc1 (stereo not given) | 0.802 | 0.632 | 0.786 | 0.34 (inactive) | 1.38 | 1.32 | 0.292 | 1.39 | 0.0465 | 0.875
15 | C=C[C@H](C)[C@@H](OC(=O)Nc1ccc(SC)cc1)c1ccc(OCCO)cc1 | 1.11 | -0.189 | 0.529 | -1.36 (inactive) | 1.02 | 0.321 | -0.359 | 0.379 | -0.395 | 0.246
16 | O=C1NC(=O)C2C1C=CC(C(O)C(c1ccccc1)c1ccccc1)N2Nc1ccccn1 (stereo not given) | 0.737 | 1.25 | 1.15 | 0.864 (inactive) | 0.909 | -0.145 | 0.457 | 0.503 | 0.593 | 1.32
17 | CCN1C(=O)C2CC(=O)C3C(CN(S(=O)(=O)c4ccc(C)cc4)C3c3ccc(C)cc3)C2C1=O (stereo not given) | 0.959 | 0.972 | 0.882 | -0.106 (inactive) | 0.193 | 0.338 | -0.483 | -0.167 | -0.295 | 1.15
18 | N#Cc1ccc(NN2C(C(O)c3ccc(B(O)O)cc3)C=CC3CN(c4ccccc4)C(=O)C32)cc1 (stereo not given) | 0.35 | 0.0933 | 0.584 | 0.441 (inactive) | -0.792 | -0.824 | -0.533 | -0.172 | -0.445 | 0.462
19 | C=CCOC(=O)[C@@H]1[C@H]2C(=O)O[C@H](c3ccccc3)[C@H](c3ccccc3)N2[C@H](c2ccc(OCCOC(=O)[C@@H]3C[C@@H]4C(=O)N[C@@H](CC(C)C)C(=O)N4[C@@H]3c3ccc(O)cc3)cc2)[C@@]12C(=O)Nc1ccc(I)cc12 | 1.03 | -0.228 | -0.355 | -0.771 (inactive) | 1.37 | 1.28 | 0.817 | 1.42 | 1.14 | 0.79
20 | C=CCNC(=O)[C@H]1[C@@H]2C(=O)O[C@@H](c3ccccc3)[C@@H](c3ccccc3)N2[C@@H](c2ccc(OCCO)cc2)[C@]12C(=O)N(C(=O)OCCOC)c1ccc(C#CCNC(N)=O)cc12 | 1.27 | 0.02 | 0.687 | 0.0908 (inactive) | 1.3 | 0.998 | 0.686 | 0.989 | 0.998 | 0.823
21 | Cc1ccc(S[C@]2(C(=O)NCc3ccccc3)CC(=O)N(Cc3ccccc3C(F)(F)F)[C@@H]2c2ccc(CO)cc2I)cc1 | 1.62 | 0.211 | 0.831 | -0.494 (inactive) | -0.557 | -0.498 | -1.3 | -0.793 | -0.749 | 1.07
22 | C=CCNC(=O)[C@H]1[C@@H]2C(=O)O[C@@H](c3ccccc3)[C@@H](c3ccccc3)N2[C@@H](c2ccc(OCCO)cc2)[C@]12C(=O)N(C(=O)OCCOC)c1ccc(C#CCC(C(=O)OC)C(=O)OC)cc12 | 1.4 | 0.713 | 0.997 | 0.345 (inactive) | 1.44 | 1.16 | 0.524 | 1.08 | 0.5 | 0.768
23 | O=C1O[C@H](c2ccccc2)[C@H](c2ccccc2)N2[C@H]1[C@@H](C(=O)O)[C@]1(C(=O)Nc3ccccc31)[C@H]2c1ccc(OCCO)cc1 | 0.975 | -0.0668 | -0.0097 | -0.749 (inactive) | 0.141 | -0.0583 | -0.055 | 0.0497 | -0.449 | 0.601
24 | [N-]=[N+]=NCc1ccccc1[C@H]1OC(c2ccc(OCCCO)cc2)=N[C@@]1(Cc1ccccc1N=[N+]=[N-])C(N)=O | 1 | 0.853 | 0.879 | -0.146 (inactive) | 1.3 | 1.29 | 0.32 | 0.828 | 0.28 | 1.02
25 | CC(=O)NCCCC[C@@H]1NC(=O)[C@H]2C[C@@H](C(=O)O)[C@@H](c3cccc(OCCO)c3)N2C1=O | 1.69 | 0.904 | 0.237 | 0.345 (inactive) | 1.25 | 1.33 | 0.556 | 1.32 | 0.639 | 0.316
26 | COCCCNC(=O)[C@@]1(CCC(=O)OC(C)(C)C)N=C(c2ccc(OCCCO)cc2)O[C@H]1c1ccccc1 | 1.06 | 0.96 | 1.02 | -0.187 (inactive) | 0.638 | -0.505 | -0.266 | 0.297 | -0.538 | 0.701
27 | CN1C(=O)C2C(C1=O)C1C=C(CCCO)C2C(C2CC2)N1C (stereo not given) | 0.264 | 0.0917 | 0.38 | -0.89 (inactive) | -0.158 | -0.83 | 0.0501 | -0.694 | -0.741 | 0.411
28 | COC(=O)[C@@]1(Cc2ccc(F)cc2)[C@H]2c3cc(C(=O)N4CCCC4)n(CCc4c[nH]c5cc(F)ccc45)c3C[C@H]2CN1C(=O)c1ccccc1 | 1.05 | 0.593 | 0.852 | -0.685 (inactive) | 1.14 | 1.32 | 0.146 | 1.25 | 0.736 | 1.09
29 | C=C(COC)/C(=C/C[C@@H](OC(=O)c1ccncc1)c1ccccc1OCCO)c1cnc2ccccc2c1 | 0.247 | -0.0501 | 0.0321 | 0.488 (inactive) | 1.47 | 1.29 | 1.3 | 1.59 | 0.651 | 1.61
30 | CC1C2C(CCCO)=CC(C3C(=O)N(C(N)=O)C(=O)C23)N1Cc1cccc(OC(F)(F)F)c1 (stereo not given) | 0.174 | -0.0132 | -0.311 | -0.586 (inactive) | 0.646 | 0.719 | 0.177 | 0.101 | -0.26 | -0.055
